Screening data deposited in PubChem BioAssay by several laboratories.
Vc quorum ag: induces V. cholerae light production without autoinducers; V. cholerae BH1578 lux reporter, luminescence, 6 h; activation, % at 18.7 µM; 0.16% of 350,000 active; in the data active means activation mostly above about 9.7%, no sharp cut-off
CCHFV vOTU inh: CCHFV vOTU protease inhibition | 0.55% of 370,000 active | Pep-AMC fluorescence | inhibition, % at 11.5 µM | AID 651958; in the data active means inhibition above about 30%
GDH-TPI counter-1: counter-screen for M. tuberculosis FBA inhibitors: GDH-TPI coupled enzymes. GDH-TPI coupled enzyme counterscreen, NADH absorbance. 1.2% of 360,000 active. inhibition, % at 4.8 µM; in the data active means inhibition above about 30%
FBA Mtb inh: inhibits M. tuberculosis FBA enzyme; purified M. tuberculosis FBA, fluorescence read-out; 2.3% of 360,000 active; inhibition, % at 1 µM
Target sequence (P9WQA3 whole entry, looked up): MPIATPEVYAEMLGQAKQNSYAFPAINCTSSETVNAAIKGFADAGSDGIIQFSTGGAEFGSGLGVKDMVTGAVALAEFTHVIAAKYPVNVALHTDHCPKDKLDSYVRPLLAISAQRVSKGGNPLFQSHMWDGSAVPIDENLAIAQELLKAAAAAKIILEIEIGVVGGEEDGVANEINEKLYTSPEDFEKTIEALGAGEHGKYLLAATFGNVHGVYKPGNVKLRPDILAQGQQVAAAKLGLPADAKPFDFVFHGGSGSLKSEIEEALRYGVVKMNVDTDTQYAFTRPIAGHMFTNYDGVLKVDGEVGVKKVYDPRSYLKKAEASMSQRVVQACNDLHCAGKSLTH
Mtb FBA inh conf: Mtb FBA inhibition, confirmed; shares compounds with FBA Mtb inh; purified M. tuberculosis FBA, fluorescence read-out; inhibition, % at 1 µM; 78% of 5,600 active; AID 651616
GDH-TPI counter-2: GDH-TPI inhibition counter-screen for FBA inhibitors. shares compounds with FBA Mtb inh. GDH-TPI coupled enzyme counterscreen, fluorescence. inhibition, % at 1 µM. 81% of 5,600 active; in the data active means inhibition above about 10%
GDH-TPI DR: GDH-TPI dose response counter-screen for Mtb FBA; shares compounds with FBA Mtb inh; GDH-TPI coupled enzyme assay, fluorescence, artifact counterscreen; IC50, µM; 79% of 170 active; AID 652145; call rule not given here
Hits are given with their value; n = inactive; x = no result shown; + = active, no number. Only some compounds are listed: those with a hit (about 3.9% of all), similar ones and a draw of the others. Unless noted, no stated cut-off is given here; in the data, active means inhibition above about 27%; inactive means the rest.

SMILES	Vc quorum ag	CCHFV vOTU inh	GDH-TPI counter-1	FBA Mtb inh	Mtb FBA inh conf	GDH-TPI counter-2	others
COc1cccc(-c2ncc3ccccc3c2COC(=O)c2ccc(C(C)(C)C)cc2)c1	n	n	n	n	x	x
COc1cccc(C2=NCCc3cc4c(cc32)OCO4)c1OC	n	n	n	n	x	x
Cc1c(C)c2ccc(OCC(=O)NC3CCN(Cc4ccccc4)CC3)cc2oc1=O	n	n	n	39	50	39
CC1CCCCN1Cc1c(O)ccc2c(=O)c(-c3nc4ccccc4s3)coc12 (stereo not given)	n	n	n	n	x	x
C[C@H](CO)N1C[C@H](C)[C@@H](CN(C)Cc2ccc(C(=O)O)cc2)Oc2c(NC(=O)Cc3ccccc3)cccc2C1=O	n	n	n	n	x	x
COc1ccccc1Oc1coc2cc(O)ccc2c1=O	n	n	n	30.6	+	+
Cn1ccnc1-c1ccc(-c2nccn2C)cc1	n	n	n	52	+	186
CCc1cc(=O)oc2c(C)c(OCC(=O)N3CCC[C@@H]3C(=O)O)ccc12	n	n	n	58	n	n	GDH-TPI DR=3
CCN(CC)c1ccc(/C=N/NS(=O)(=O)c2cccc([N+](=O)[O-])c2)cc1	n	n	n	n	x	x
CC(NC(=O)NC(=O)c1ccc(Cl)cc1Cl)C1CC1 (stereo not given)	n	n	n	n	x	x
O=C(O)CSCc1nc2scc(-c3ccccc3)c2c(=O)[nH]1	n	n	n	n	x	x
Cc1c(O)cnc2nn(-c3ccccc3)c(=N)n12	x	n	x	91	81	52
O=C(NC1CCCCC1)c1ccc(N2CCOCC2)c([N+](=O)[O-])c1	n	n	n	n	x	x
CCCc1cc(=O)oc2cc(C)cc(OCC(=O)NCCCn3ccnc3)c12	n	n	n	57	88	65
CCCN1CCC(NC(=O)Cc2ccccc2C)CC1	n	n	n	n	x	x
O=C(/C=C/C=C/c1ccccc1)CC1(O)C(=O)N(CCc2ccccc2)c2ccccc21 (stereo not given)	n	n	n	n	x	x
Cc1cc(OC(C)C(=O)NCC(O)c2ccccc2)c2c(C)cc(=O)oc2c1 (stereo not given)	n	n	n	71	111	98
C=CCNC(=O)c1cc(-c2ccncc2)nc2c(C)cc(C)cc12	n	n	n	60.0	151.7	129.8
CCOC(CCNC(=O)CCC(=O)Nc1ccc2nc(N3CCN(C)CC3)cc(C)c2c1)OCC	n	n	n	n	x	x
CCOC(=O)[C@]12CCC=C1N(Cc1ccc3c(c1)OCO3)C(=O)[C@H](CC(=O)NCc1ccc(C)o1)C2	x	n	x	x	x	x
O=C(NN1CCOCC1)c1cc(-c2ccc(Br)s2)nc2ccccc12	n	n	n	n	x	x
CCC1(C)Cc2ccccc2-c2nc3n(c(=O)c21)CC(C(=O)O)S3 (stereo not given)	n	n	n	39	n	n
Cn1c(=O)[nH]c2c(nc(-c3ccc(Cl)cc3)n2C)c1=O	n	n	n	28	n	n
Cc1cc(=O)oc2cc(OCC(=O)OCC(=O)Nc3ccccc3F)ccc12	n	n	n	54	169	147
Nc1c(S(=O)(=O)c2cccs2)c2nc3ccccc3nc2n1Cc1ccccc1	n	n	n	54	n	n
SMILES	Vc quorum ag	CCHFV vOTU inh	GDH-TPI counter-1	FBA Mtb inh	Mtb FBA inh conf	GDH-TPI counter-2	others
c1ccc(CCC2CCCCN2Cc2nc(C3CC3)no2)cc1 (stereo not given)	n	n	n	n	x	x
O=S(=O)(NCc1ccco1)c1ccc(S(=O)(=O)N2CCCC2)cc1	n	n	n	n	x	x
O=C(COc1ccc2c3c(c(=O)oc2c1)CCC3)c1ccc2c(c1)OCO2	n	n	n	n	x	x
O=c1cc(C(F)(F)F)c2sc(N3CCCCC3)nc2[nH]1	n	n	n	86.0	162.0	124.8
CCCCOc1ccc(C(=O)N/C(=C/C=C/c2ccccc2)C(=O)NCCCO)cc1	n	n	n	n	x	x
Cc1nnc(SCC(=O)N(C)Cc2ccccc2)[nH]c1=O	n	n	n	n	x	x
CCN(CC)C(=O)c1c(C)nc2ccccn12	n	x	n	n	x	x
Cc1ccccc1S(=O)(=O)NC(=O)C1(C)CCN1C(=O)Cc1cc(F)ccc1F (stereo not given)	n	n	n	n	x	x
O=S1(=O)N[C@H](Cc2ccccc2)COc2cccc(N3CCC[C@@H]3CO)c21	x	n	x	x	x	x
CCOC(=O)c1sc(-c2ccc(OC)cc2)cc1NC(C)=O	n	n	n	79	153	134
O=C(Oc1cncc(Cl)c1)c1ccco1	n	n	n	33	57	62
CC(=O)c1ccc(-c2ccc(C(=O)N(C)Cc3nc4ccccc4c(=O)[nH]3)o2)cc1	n	n	n	89	n	n
CC(=O)Nc1cnc(/C=C\CCCO)cn1	n	n	n	32	n	n
Cc1cc(/C=C2/NC(=O)N(c3ccccc3)C2=O)c(C)n1-c1cccnc1	n	n	n	n	x	x
Cn1cc(-c2ccc(Cl)cc2)cc(C#N)c1=O	n	n	n	56	n	17
CC(C)c1ccc(/C=C/C2=NNC(=O)CC2)cc1	n	n	n	n	x	x
CCOCCCNC(=O)c1cc2c(=O)[nH]c3ccccc3c2s1	n	n	n	71	+	+
Cc1c(Cc2ccccc2)c(=O)oc2c(C)c(OCC(=O)N3CCC(C(=O)O)CC3)ccc12	n	n	n	107	60	32
Cc1c(OCC(=O)NCCCN2CCCC2=O)ccc2c3c(c(=O)oc12)CCCC3	n	n	n	29	+	+
CNC(=O)NC(=O)COC(=O)c1cccc(S(=O)(=O)N2CC3(C)CC2CC(C)(C)C3)c1 (stereo not given)	n	n	n	n	x	x
O=C1NC(Cc2ccc(O)cc2)c2nc3ccc(Br)cc3c(=O)n2-c2ncccc21 (stereo not given)	n	n	n	n	x	x
O=C(NCCC(c1ccccc1)c1ccccc1)c1ccc(Br)o1	n	n	n	n	x	x
Cc1nnc(NC(=O)COc2ccc3c(C)cc(=O)oc3c2)s1	n	n	n	40	192	144
COC(=O)c1oc2ccc(OC)cc2c1N	n	n	n	29	+	166
COc1ccc(C2Nc3ccccc3C(=O)N2NC(C)=O)c(OC)c1 (stereo not given)	n	n	n	41	72	50
CCC(C)NC(=O)c1cc2c(=O)[nH]c3ccc(C)cc3c2s1 (stereo not given)	n	n	n	70	89	65
COc1ccc(CN2C(=O)Cc3c2nc(N)c2c(N)nc(N4CCOCC4)c(C#N)c32)cc1	n	n	n	41	+	+
